# Screening data (PubChem)
# TDP1 block: blocks human tyrosyl-DNA phosphodiesterase 1 | Potency, µM (series often up to 130 µM), most hits filed as inhibitors | AID 485290 | recombinant TDP1, AlphaScreen DNA substrate cleavage | 350,000 tested, 0.28% active; also: nearly all actives have a fitted effect of over 40% in size
# Target sequence (Q9NUW8 whole entry, looked up): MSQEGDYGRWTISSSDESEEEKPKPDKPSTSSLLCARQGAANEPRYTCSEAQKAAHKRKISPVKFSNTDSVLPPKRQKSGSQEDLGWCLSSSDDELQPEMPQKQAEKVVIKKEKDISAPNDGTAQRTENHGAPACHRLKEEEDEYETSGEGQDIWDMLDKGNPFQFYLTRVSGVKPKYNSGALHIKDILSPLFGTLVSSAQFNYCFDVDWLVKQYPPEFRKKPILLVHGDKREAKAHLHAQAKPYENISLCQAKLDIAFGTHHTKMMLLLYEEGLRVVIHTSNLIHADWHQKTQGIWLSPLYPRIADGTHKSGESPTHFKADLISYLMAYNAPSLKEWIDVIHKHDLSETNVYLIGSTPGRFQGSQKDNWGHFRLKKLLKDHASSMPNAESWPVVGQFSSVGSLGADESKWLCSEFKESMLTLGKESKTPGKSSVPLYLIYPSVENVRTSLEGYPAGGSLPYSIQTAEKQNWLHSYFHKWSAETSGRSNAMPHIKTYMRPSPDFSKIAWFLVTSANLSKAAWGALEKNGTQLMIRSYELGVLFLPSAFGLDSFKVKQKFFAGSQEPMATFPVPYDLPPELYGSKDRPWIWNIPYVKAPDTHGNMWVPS
#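 Here, a 5' biotin and 3' phosphotyrosine-FITC DNA oligonucleotide reports Tdp1 activity: intact substrate bridges AlphaScreen beads, while cleavage leaves a 3' phosphate and drops signal. All incubations at room temperature.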
# HP1b chromo inh: blocks HP1-beta chromodomain binding to methylated histone tails; P83916; AlphaScreen HP1-beta / biotin-H3K9me3 peptide binding; Potency, µM (highest dose often 114 µM), usual class: inhibitors; 390,000 tested, 0.56% active; AID 540317; also: nearly all actives have a fitted effect of over 70% in size
#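 AlphaScreen: HP1-beta (50 nM) preformed 30 min with biotin-H3(1-18)K9me3 peptide (50 nM) in PBS pH 7.4, 0.01% Tween-20. Compound added for 30 min at RT, then streptavidin donor/nickel chelate acceptor beads (10 ug/mL) for 30 min.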
# JMJD2A Tudor: blocks the human JMJD2A Tudor domain | AlphaScreen JMJD2A-Tudor / H3K4me3 peptide binding | Potency, µM (top dose mostly 114 µM), usual class: inhibitors | 390,000 tested, 4.4% active; also: nearly all actives have a fitted effect of over 50% in size
# Sfp PPTase inh: Sfp phosphopantetheinyl transferase inhibition; 310,000 tested, 3.5% active; Q9F4F7; Biochemical Sfp PPTase activity, qHTS; Potency, µM, usual class: inhibitors;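 also: the enzyme is Sfp with the accession as filed and its product quenches rhodamine fluorescence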
#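 With Hepes-Na pH 7.6 buffer containing 10 mM MgCl2, Sfp (15 nM) modified BHQ-2-YbbR (12.5 uM) using rhodamine-CoA (5 uM). Two reads 30 minutes apart at 525/598 nm yielded each well's rate.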
# BAZ2B inh: BAZ2B (human) inhibition; AlphaScreen BAZ2B-H3K14Ac peptide displacement; Potency, µM (highest dose often 114 µM), most hits filed as inhibitors; 360,000 tested, 4.4% active; also: nearly all actives have a fitted effect of over 60% in size
#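 Multi-concentration screen (max 110 uM) measuring displacement of acetylated histone H3 peptide from BAZ2B by AlphaScreen, using 50 nM protein, 50 nM peptide and 10 ug/mL streptavidin donor plus Ni-chelate acceptor beads.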
# G9a block: G9a (human) methyltransferase inhibition. 350,000 tested, 8.8% active. G9a H3K9 monomethylation, AlphaScreen, 2 h. Potency, µM (titrated, usually from 102 µM), most hits filed as inhibitors; also: nearly all actives have a fitted effect of over 75% in size
#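 Enzyme 20 nM + cpd, 15 min RT; add b-H3K9 pep 500 nM / SAM 20 uM; 2 h RT; anti-H3K9me1 Ab 0.5 ug/mL + SA donor / anti-rabbit acceptor beads 20 ug/mL each, 10 min; AlphaScreen read.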
# A number is an active result; i = inactive; ? = inconclusive; nt = no result shown; ! = a repeat was not active; [ ] = another dose, or the depositor's remark. The list is not random: actives were taken first. Their share in the collection is about 12%. Calls follow the shape of the dose curve; as a rule, active = well fitted curve in the direction sought with a large enough effect; inconclusive = small, poorly fitted or top-dose-only effect, or another doubt; inactive = no such curve, though single readings can be large; an effect the other way counts as inactive or inconclusive.
SMILES,TDP1 block,HP1b chromo inh,JMJD2A Tudor,Sfp PPTase inh,BAZ2B inh,G9a block
COc1ccc(C(=O)N2CCC3(CCCN(C)C3)CC2)cc1,nt,nt,nt,i,nt,i[12.7 µM]
NS(=O)(=O)c1ccc(CCNC(=O)C(=O)C2C(=O)Nc3ccccc32)cc1 (configuration not stated),i,i,?,i,i,nt
COC(=O)c1ccccc1NC(=O)CSc1nc(N)cc(=O)[nH]1,nt,?,?,i,56µM,50µM
COCCCn1c(SCC(=O)NC2CCCCC2)nnc1-c1ccco1,nt,i,i,i,i,i
N#Cc1nc(Cc2ccccc2)oc1NCc1cccnc1,i,i,i,i,i,i
CN(C)c1ccc(Nc2ncnc3ccc(Br)cc23)cc1,nt,?,45µM,?,45µM,10µM
N/C(Cc1ccc([N+](=O)[O-])cc1)=N\OC(=O)c1ccc([N+](=O)[O-])cc1,i,?,?,i,?,8.9µM
COc1ccccc1NS(=O)(=O)c1ccc(N/N=C/c2c(C)nn(-c3ccccc3)c2N2CCCC2)c([N+](=O)[O-])c1,i,?,?,i,4.47µM,4.47µM
OC1CCN(Cc2ccc(OCc3ccccc3)cc2)CC1,nt,i,i,i,i,i[0.501 µM]
O=C(CC1NCCNC1=O)Nc1cccc(F)c1 (configuration not stated),i,i,i,nt,i,i
Cc1cc(Br)cc(C)c1OCC(=O)Nc1ccc(S(=O)(=O)Nc2ncccn2)cc1,i,i,i,nt,i,i
CC(=O)Oc1ccc(C(=O)[C@H]2[C@H]3C(=O)N(c4ccc5ccccc5c4)C(=O)[C@H]3[C@@H]3C=CC=NN32)cc1,i,i,i,i,i,?
O=C(CN1C(=O)/C(=C/c2ccccc2Cl)SC1=S)NC1CCS(=O)(=O)C1 (configuration not stated),i,i,i,i,i,i
COC(=O)c1scc(-c2ccccc2)c1S(=O)(=O)Nc1cccc(C)c1C,i,i,i,nt,i,i
CC(NC(=O)C12CC3CC(CC(O)(C3)C1)C2)c1ccccc1 (configuration not stated),nt,i,i,i,i,i
O=C(O)c1cc(O)c2c(c1)[C@H]([C@H]1c3cc(C(=O)O)cc(O)c3C(=O)c3c(O[C@@H]4O[C@H](CO)[C@@H](O)[C@H](O)[C@H]4O)cccc31)c1cccc(OC3O[C@H](CO)[C@@H](O)[C@H](O)[C@H]3O)c1C2=O (some centres not stated),nt,?,0.32µM,nt,0.79µM,1.3µM
Cc1ccccc1N1CCN(Cc2ccc(Br)o2)CC1,nt,?,1µM,i,56µM,10µM
CC(=O)c1nc(N2C(=O)CC(Cc3cc(C)cc(C)c3)C2=O)sc1C (configuration not stated),i,i,i,i,i,45µM
CCN1CCN(c2ccc(S(=O)(=O)N3CCOCC3)cc2NC(=O)/C=C/c2ccc(OC)cc2OC)CC1,i,i,i,nt,i,39.8µM
CC(C)(C)c1cc(=O)n(-c2ccccc2)[nH]1,i,i,i,?,?,45µM
O=C(NCc1n[nH]c(=S)n1-c1ccc([N+](=O)[O-])cc1)c1ccc(S(=O)(=O)N2CCOCC2)cc1,i,i,56.2µM,i,i,7.08µM
CCc1ccc(NC(=O)COC(=O)/C=C/c2ccco2)cc1,25µM,?,?,nt,nt,nt
Cc1cccc(-c2nc(C#N)c(NCC3CCCO3)o2)c1 (configuration not stated),nt,i,i,i,i,?
CC(=O)N1CCN(c2ccc(NC(=O)C(c3ccccc3)c3ccccc3)cc2)CC1,nt,i,?,i,i,50.1µM
CC(C)CN(C(=O)CC1OC(=O)c2ccccc21)c1c(N)n(Cc2ccccc2)c(=O)[nH]c1=O (configuration not stated),i,i,i,nt,i,56µM
SMILES,TDP1 block,HP1b chromo inh,JMJD2A Tudor,Sfp PPTase inh,BAZ2B inh,G9a block
COc1ccccc1NS(=O)(=O)c1cc(NC(=O)C(C)C)ccc1N1CCCCC1,i,?,?,40µM,nt,8.9µM
Oc1cc2c(cc1O)C(c1ccccc1)CNCC2 (configuration not stated),i,?,32µM,79µM!,nt,6.7µM
Cc1ccc(N=Nc2c(C)[nH]n(-c3ccccc3)c2=O)cc1Br,nt,i,?,i,13µM,3.5µM
O=C(CCN1C(=O)c2ccccc2C1=O)CN1CCOCC1,i,i,i,i,i,50µM
c1ccc(Cn2nnc3ccccc32)cc1,nt,i,i,i,i,i
COCCn1c(SCC(=O)Nc2cc(Cl)ccc2OC)nc2c([nH]c3ccccc32)c1=O,i,i,i,nt,i,i
CCOC(=O)c1cccc(NC(=O)/C=C/c2cccc([N+](=O)[O-])c2)c1,i,i,i,i,i,i
CN(CCOc1ccccc1)CC(=O)Nc1cccc(Br)c1,i,i,1.6µM,i,?,11µM
Cc1ccc(C)c(S(=O)(=O)N2CCN(Cc3cc4c(cc3O)OCO4)CC2)c1,i,i,31.6µM,nt,39.8µM,1.41µM
COCCn1nnnc1C(c1cccs1)N1CCN(c2cc(C)ccc2C)CC1 (configuration not stated),i,i,79.4µM,i,i,i[12.7 µM]
O=C(O)CN1C(=O)/C(=C\c2cc(Br)ccc2OCc2ccc(Cl)cc2Cl)SC1=S,nt,?,20µM,?,25µM,i[0.501 µM]
CCCCC[C@H](O)/C=C/[C@H]1[C@H](O)CC(O)[C@@H]1C/C=C\CCCC(=O)O (some centres not stated),i,nt,nt,i,nt,i
COc1ccc(Br)c(OC)c1C(=O)NC(=O)Nc1nc(C)cc(C)n1,i,i,i,i,i,i
Cc1ccc[n+](-c2nc3ccccc3nc2C(=C=[N-])C#N)c1,i,i,i,i,?,50µM!
COC(=O)c1c(NC(=O)COc2ccc(Cl)cc2)sc2c1CC(C)(C)NC2(C)C,i,i,?,56µM,?,nt
Cc1cccc(NS(=O)(=O)c2ccc(Cl)c(C(=O)Nc3ccccc3C)c2)c1,i[2.28 µM],i,i,nt,i,i
Cc1[nH]n(-c2ccc(Cl)cc2)c(=O)c1N=Nc1cccnc1,i,i,i,i,i,i
COc1ccc(CCNC2CC(C)N(C)CC2C)cc1OC (configuration not stated),i,i,i,i,i,44.7µM
CCCCc1c(CCC)c(=N)c2ccccc2n1C,i,i,89µM,i,i,i
COc1ccc2c(c1-c1c3c(cc(Br)c1OC)CCCC3)CCCC2,i,nt,nt,i,nt,nt
O=C(COC(=O)c1ccccn1)NCc1ccc(Cl)cc1Cl,i,i,i,nt,?,28.2µM
COC(=O)c1[nH]c2cc(OC)c(OC)cc2c1/C=N/Nc1ccccc1,nt,i,i,i,i,35.5µM
O=C(CN(Cc1ccco1)C(=O)c1cccc(F)c1)Nc1ccccc1C(F)(F)F,i,i,i,nt,i,i[12.7 µM]
NCC(=O)Nc1cccc(-c2nn3c(=O)cc(N4CCNCC4)nc3s2)c1,nt,nt,i,nt,nt,nt
Cc1ccc(N=C2C(=O)Nc3ccccc32)cc1C,nt,i,i,i,i,i[0.501 µM]
Cc1ccc(CNC(=O)CCS(=O)(=O)c2ccc(Br)cc2)cc1,11µM,7.1µM,18µM,i,?,8.9µM
